Bioassay records as filed in PubChem BioAssay.
CatB block = human cathepsin B inhibition. purified cathepsin B, fluorogenic substrate, fluorescence. inhibition, %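 (tested at 10 µM)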. actives 0.1% (n = 63,000). AID 453; in the data active = inhibition above about 21%
CatS inh = human cathepsin S inhibition | recombinant cathepsin S, AMC dipeptide fluorescence, pooled mixtures | inhibition, %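 (tested at 5 µM per compound within 10-compound mixtures)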 | actives 0.06% (n = 62,000) | P25774; in the data active = inhibition above about 32%, passing the limit was not always enough
Target sequence (P25774 115-331 limits assumed): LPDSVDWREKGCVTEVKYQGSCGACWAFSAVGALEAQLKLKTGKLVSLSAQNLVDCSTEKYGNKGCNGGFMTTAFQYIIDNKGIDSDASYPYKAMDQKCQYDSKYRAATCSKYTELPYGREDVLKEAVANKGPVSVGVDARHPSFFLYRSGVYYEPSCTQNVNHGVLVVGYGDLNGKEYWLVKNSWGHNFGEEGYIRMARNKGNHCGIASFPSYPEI
CatL inh = blocks human cathepsin L protease activity | purified cathepsin L, fluorogenic substrate, fluorescence | P07711 | AID 460 | actives 0.17% (n = 58,000) | inhibition, %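 (tested at 10 µM)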; in the data active = inhibition above about 45%
Hsp90 inh = displaces geldanamycin probe from tumor Hsp90 | NCI-N417 lysate Hsp90, Cy3B-geldanamycin FP displacement | P07900 | actives 0.35% (n = 64,000) | inhibition, % at 30 µM;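 active = inhibition above 50%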
CatB mix inh = inhibitors of human cathepsin B in compound mixtures. Purified cathepsin B, AMC dipeptide fluorescence. inhibition, %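 (ten-compound pools at 5 µM per compound and 50 µM total)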. actives 0.06% (n = 62,000). AID 488. P07858; in the data active = inhibition above about 22%, passing the limit was not always enough
Htt clearance = mutant huntingtin protein clearance | actives 0.42% (n = 47,000) | AID 853 | HeLa Exon1htt(103Q)mCFP, aggregate imaging; zero = plate's median compound well | inhibition, % at 1.5 µM;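 active = inhibition of aggregate fluorescence above about 70%, also judged a hit by eye on the cell image, limit read from the data, passing the limit was not always enough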;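 note: cells exposed to compound for three days before fixation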
Numbers stand for hits; – = inactive; ? = inconclusive; · = no result shown. Compounds with a hit are over-represented: about 0.71% of the library has one in this group of screens.

SMILES | CatB block | CatS inh | CatL inh | Hsp90 inh | CatB mix inh | Htt clearance
O=c1c(-c2ccc(O)cc2)coc2cc(O)cc(O)c12 | · | · | · | – | · | ·
O=C(Nc1cccc2cccnc12)c1sc2cc(Cl)ccc2c1Cl | · | · | · | – | · | ·
CCCCN(C(=O)Cn1nnc2ccccc21)C(C(=O)NCCOC)c1cccs1 (stereo not drawn) | · | · | · | · | · | 74
CC(C)CC1N=C2c3ccccc3N=C(SCc3cc(=O)n4ccccc4n3)N2C1=O (stereo not drawn) | – | – | · | – | – | ·
O=C(CCCCn1c(=O)[nH]c2ccsc2c1=O)NCc1cccnc1 | – | – | – | – | 25 | ·
c1ccc2[nH]c(SCc3ccc(-c4nnco4)cc3)nc2c1 | – | – | – | 94 | – | –
CN1CCc2cc(O)c(O)cc2C(c2ccccc2)C1 (stereo not drawn) | · | · | · | 59 | · | ·
COc1cc(NCCCCCN2C(=O)c3ccccc3C2=O)c2ncccc2c1 | · | · | · | – | · | ·
CC(=O)c1cc(-c2nc3ccccc3n2C)n(C)c1 | – | – | – | – | – | 71
Cc1cn([C@H]2C[C@@H](N=[N+]=[N-])[C@@H](CO)O2)c(=O)[nH]c1=O | · | · | · | – | · | ·
C[C@H](Cc1ccccc1)Nc1ncnc2c1ncn2[C@@H]1O[C@H](CO)[C@H](O)C1O (stereo partly drawn) | · | · | · | – | · | ·
Cc1cc(C)c2c(=O)n(CC(=O)NCCCN3CCN(c4ccccc4F)CC3)sc2n1 | – | – | 65 | – | – | ·
COc1ccc(-n2c(=O)c3c4c(sc3n3cnnc23)CC(C)CC4)cc1 (stereo not drawn) | – | – | 48 | – | – | –
CN1CCc2c(cc(O)c(O)c2Cl)C(c2cccc(Cl)c2)C1 (stereo not drawn) | · | · | · | 81 | · | ·
O=C(Nc1cccc(C(=O)Nc2ccc(S(=O)(=O)O)c3cc(S(=O)(=O)O)cc(S(=O)(=O)O)c23)c1)Nc1cccc(C(=O)Nc2ccc(S(=O)(=O)O)c3cc(S(=O)(=O)O)cc(S(=O)(=O)O)c23)c1 | · | · | · | – | · | ·
CC1(C)CC(=O)c2c(O)cc(O)cc2O1 | – | – | – | – | – | ·
CC(=O)OC1(C(F)(F)F)Oc2ccccc2NC1=O (stereo not drawn) | 75 | – | 85 | – | 61 | ·
Cc1nc(-c2c(-c3ccc(O)cc3O)noc2C(F)(F)F)cs1 | – | · | – | 74 | · | ·
COc1ccc(-n2c(=O)c3c4c(sc3n3c(C)nnc23)CC(C)CC4)cc1 (stereo not drawn) | – | · | – | – | · | –
O=C(N/N=C/c1ccccn1)c1ccco1 | · | · | · | · | · | –
N#C/C(=C\c1ccc(O)c(O)c1)S(=O)(=O)c1ccccc1 | – | – | – | – | – | –
O=C(c1cc(-c2ccncc2)nc2ccc(Br)cc12)N1CCN(c2ccccn2)CC1 | – | – | – | 137 | – | ·
O=C(Cc1coc(-c2ccc(F)cc2)n1)Nc1ccccc1 | – | – | – | – | – | ·
COc1ccccc1-c1cc(C(=O)NCCc2ccccc2)no1 | · | · | · | · | · | 79
Cc1cc(C)c2c(=O)n(CC(=O)NCCCN3CCOCC3)sc2n1 | – | – | – | – | – | ·
SMILES | CatB block | CatS inh | CatL inh | Hsp90 inh | CatB mix inh | Htt clearance
CCOC(=O)c1sc(=NC(=O)c2ccc(S(=O)(=O)N3CC(C)OC(C)C3)cc2)n(C)c1C (stereo not drawn) | 43 | – | – | – | – | –
N[C@@H](COP(=O)(O)O)C(=O)O | · | · | · | – | · | ·
Oc1cc2c(cc1O)C(c1ccccc1)CNCC2 (stereo not drawn) | · | · | · | 64 | · | ·
O=C(OCc1nnc(-c2ccccc2)o1)c1ccc(S(=O)(=O)NCc2ccco2)cc1 | – | – | – | – | – | 71
Cn1cc(C(=O)c2ccc(F)cc2)cc1-c1nc2ccccc2n1C | – | – | – | – | – | –
Cc1cc(SCC(N)=O)nc(SCC(=O)c2ccccc2)n1 | – | – | – | 91 | – | –
CS(=O)(=O)N(CC(=O)N1CCCCC1)c1sc2c(c1C#N)CCCC2 | – | – | – | – | – | –
N#CCOc1nc(N2CCOCC2)nc(N2CCOCC2)n1 | – | – | – | – | – | –
COc1ccc(-c2cc3nc(C)cc(C)n3n2)c(OC)c1 | – | – | – | – | – | ·
CCSc1nnc2c(n1)OC(c1ccc(C(=O)O)cc1)N(C(C)=O)c1ccccc1-2 (stereo not drawn) | – | – | – | 89 | – | ·
O=C(O)c1cc(O)c2c(c1)C(=O)c1cccc(O)c1C2=O | – | – | – | 139 | – | ·
Cc1cc(SCC(=O)c2ccccc2)nc(C)n1 | – | – | – | – | – | –
Oc1ccc2ccccc2c1C=NC12CN3CCN(CN(C3)C1)C2 | – | · | – | 89 | · | ·
O=C(CNC(=O)c1ccco1)OC(C(=O)c1ccccc1)c1ccccc1 (stereo not drawn) | – | – | 78 | – | ? | –
Nc1nc(SCC(=O)N2CCCc3ccccc32)[nH]c(=O)c1-c1ccccc1 | – | – | · | – | – | 70
COc1cc(NCCCCN)c2ncccc2c1 | · | · | · | – | · | ·
